Sampled rows, rich in hits. Any-hit rate of the full collection: about 3.2%.
TRb SRC2 PPI – disrupts binding of human TR beta to SRC2 | P10828 | TRbeta-SRC2 peptide binding, fluorescence polarization; receptor liganded with 1 µM T3 | Potency, µM (series often up to 106 µM), most hits filed as inhibitors | hit rate 0.065% among 280,000; further: nearly all actives have a fitted effect of over 50% in size
Target sequence (P10828 whole entry, looked up): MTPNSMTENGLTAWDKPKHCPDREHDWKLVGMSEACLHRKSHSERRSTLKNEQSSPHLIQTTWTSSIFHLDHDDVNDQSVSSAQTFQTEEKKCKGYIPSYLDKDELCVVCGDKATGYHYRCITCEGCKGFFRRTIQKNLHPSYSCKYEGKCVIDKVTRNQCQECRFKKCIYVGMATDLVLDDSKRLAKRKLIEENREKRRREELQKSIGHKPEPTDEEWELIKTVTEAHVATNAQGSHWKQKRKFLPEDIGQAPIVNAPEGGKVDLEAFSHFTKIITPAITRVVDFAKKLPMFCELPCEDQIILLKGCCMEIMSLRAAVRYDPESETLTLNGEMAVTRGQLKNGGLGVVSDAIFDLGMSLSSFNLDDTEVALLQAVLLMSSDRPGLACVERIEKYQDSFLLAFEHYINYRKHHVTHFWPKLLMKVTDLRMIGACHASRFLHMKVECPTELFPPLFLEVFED
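TRb LBD 0.6 uM + Texas Red SRC2 peptide 20 nM, 1 uM T3, Tris buffer w/ 5% DMSO; compound pinned, 5 h RT; FP read ex 555/em 632; normalized to unbound and bound controls.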
Tau fibril FP – blocks human tau fibril formation measured by polarization; hit rate 0.39% among 280,000; K18 P301L tau heparin fibrillization, Alexa594 FP, 6 h; P10636; Potency, µM (highest dose often 57.7 µM), usual class: inhibitors; further: nearly all actives have a fitted effect of over 55% in size
Target sequence (P10636 561-689 P618L limits assumed): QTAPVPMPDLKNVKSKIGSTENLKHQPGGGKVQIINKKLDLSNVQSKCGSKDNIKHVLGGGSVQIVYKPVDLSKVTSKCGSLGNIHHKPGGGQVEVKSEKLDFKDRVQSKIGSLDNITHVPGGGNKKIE
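K18 P301L tau (15 uM unlabeled/0.24 uM Alexa 594-labeled, final) + compound + heparin 20 uM final; 100 mM NaOAc pH 7; 6 hr 37 C; ThT 30 uM final added, 1 hr RT; FP ex 555/em 632 nm.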
GoLoco inh red – blocks human Gai1 binding to RGS12 GoLoco peptide, red readout; Potency, µM (top dose mostly 61.6 µM), hits mostly inhibitors; Gai1:RGS12 GoLoco peptide FP, rhodamine, 10 min; hit rate 0.44% among 230,000; P63096; active means well fitted inhibition curve with a large enough effect, not every such curve was filed as active; inactive means no such curve, though single readings can be large or run the other way; further: nearly all actives have a fitted effect of over 30% in size
Tau ThT inhib – blocks human tau fibril formation measured by thioflavin T; P10636; recombinant tau K18 P301L, heparin-induced fibrillization, ThT fluorescence; Potency, µM (doses to about 57.4 µM), hits mostly inhibitors; hit rate 2.1% among 270,000; AID 1460; further: nearly all actives have a fitted effect of over 55% in size
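Heparin-induced fibrillization of the P301L-mutant K18 repeat-domain fragment of human tau was followed by ThT binding in quantitative high-throughput format.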
Tau fluor cs – counter-screen for tau fibril formation inhibitors | hit rate 0.93% among 280,000 | tau K18 P301L (four-repeat tau fragment) Alexa594 fluorescence, heparin fibrillization | AID 1463 | Potency, µM (top dose mostly 57.7 µM); further: nearly all actives have a fitted effect of over 55% in size
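Human K18 P301L tau (15 uM unlabeled plus 0.24 uM Alexa 594-labeled, final) in 100 mM sodium acetate pH 7 was mixed with compound and 20 uM heparin and incubated 6 hr at 37 C.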
TexasRed fluor – counter-screen for TRb-SRC2 inhibitors: fluorescence interference; Potency, µM (highest dose often 106 µM); hit rate 0.29% among 280,000; TRb/SRC2 Texas Red total fluorescence interference; active means well fitted curve in either direction with a large enough effect; inconclusive means small, poorly fitted or top-dose-only effect
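Human TRb ligand-binding domain at 0.6 uM with 20 nM Texas Red SRC2 peptide in Tris buffer containing 1 uM T3 and 5% DMSO, incubated with compound 5 h at ambient temperature. Total fluorescence (555/632 nm) calculated as parallel + 2 × perpendicular.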
Hits are given with their value; 0 = inactive; ? = inconclusive; - = no result given; [ ] = remark or other dose. Unless noted, the call rests on the fitted dose curve; in most records, active means well fitted curve in the direction sought with a large enough effect; inconclusive means small, poorly fitted or top-dose-only effect, or another doubt; inactive means no such curve, though single readings can be large; an effect the other way counts as inactive or inconclusive.

SMILES | TRb SRC2 PPI | Tau fibril FP | GoLoco inh red | Tau ThT inhib | Tau fluor cs | TexasRed fluor
Cc1cc2oc(C(=O)Nc3ccc(S(=O)(=O)N(C)Cc4ccccc4)cc3)cc(=O)c2cc1C | 0 | 0 | - | 0 | 0 | 0
COc1ccc(-c2csc(/C(C#N)=C(\O)CSc3nccn3C)n2)cc1OC | 0 | 0 | 0 | 18µM | ? | 0
CCOC(=O)c1c(N)sc(C)c1-c1ccccc1 | 0 | ? | 0 | 0 | ? | 0
COc1cc(/C=C(\C#N)c2nc3c(s2)CCCC3)ccc1O | 0 | 0 | 0 | 11µM | 14µM[quencher] | 0
NC(=S)Cc1nc(-c2ccccc2)cs1 | 0 | ? | 0 | 20µM | ? | 0
C/C(=N\Nc1ccc([N+](=O)[O-])cc1)c1cccc(N)c1 | 0 | ? | 0 | 3.55µM | 15.8µM[quencher] | 0
c1cncc(CNc2cc(-c3ccoc3)ncn2)c1 | - | - | 13µM | - | - | -
Oc1csc(Cc2nc(-c3ccc4ccccc4c3)cs2)n1 | 0 | 0 | 0 | 3.5µM | 13µM[quencher] | 0
CCCCC(=O)Nc1nc(C)c(-c2csc(Nc3cc(OC)ccc3OC)n2)s1 | 0 | ? | 0 | ? | 16µM[quencher] | 0
COc1ccccc1C1(O)CCN(CCCn2c3ccccc3c3ccccc32)CC1 | 0 | - | - | - | - | 0
Oc1csc(Cc2nc(-c3ccccc3F)cs2)n1 | 0 | 0 | 0 | 14µM | ? | 0
C=C(C)CC(C)(C)C | 0 | - | - | - | - | 0
O=C(CCCc1ccc(-c2ccccc2F)cc1)Nc1ccc(O)cc1 | 0 | ? | 0 | ? | 11µM[quencher] | 0
Cc1[nH]c2ccccc2c1N=Nc1ccccc1F | 0 | ? | 0 | 13µM | 13µM[quencher] | 0
C/C(=N\NC(=O)C(N)=O)c1cccc([N+](=O)[O-])c1 | 0 | 0 | 0 | ? | 0 | 0
Cc1cc(C)c2c(=O)n(CC(=O)N3CCC(Cc4ccccc4)CC3)sc2n1 | 0 | 11µM | 0 | 13µM | 0 | 0
CCCN1CCC(=O)N(C(CSc2ccc(OC)cc2)c2ccccc2)CC1 (stereo unspecified) | 0 | - | - | - | - | 0
COc1cccc(Nc2ncc3nc(CCc4ccccc4)c(=O)n(Cc4cccs4)c3n2)c1 | - | - | 0 | - | - | -
CCOC(=O)c1sc(N/N=C/c2ccccc2)nc1C | 0 | 0 | 0 | ? | ? | 0
Fc1ccc(Nc2nc(-c3ccncc3)cs2)cc1 | 0 | 0 | 0 | ? | 0 | 0
CCOC(=O)C1=C(Cc2ccc(Cl)cc2)C(=O)c2ccccc2C1=O | 0 | ? | 0 | 14µM | ? | 0
CC[n+]1c(/C=C/N(C)c2ccccc2)oc2ccc(F)cc21 | 0 | 25µM | 0 | 14µM | ? | 0
Oc1csc(Cc2nc(-c3ccc(-c4ccccc4)cc3)cs2)n1 | 0 | 0 | 0 | ? | 0 | 0
CCn1cnc2cc(NCc3ccc(N(C)C)cc3)ccc21 | 0 | 0 | 0 | ? | 11µM[quencher] | 0
O=C(O)c1ccccc1C1=Nc2ccc(O)cc2Oc2cc(O)ccc21 | 0 | 0 | 25µM | 0 | 0 | 0
SMILES | TRb SRC2 PPI | Tau fibril FP | GoLoco inh red | Tau ThT inhib | Tau fluor cs | TexasRed fluor
O=C1c2ccccc2C(=O)c2cc(S(=O)(=O)Nc3cccc4cccnc34)ccc21 | 0 | - | - | - | - | 0
COc1ccc(Nc2c3c(nc4ccc(NC(=O)c5ccc(F)cc5)cc24)CCCC3)cc1OC | 0 | 0 | - | 16µM | ? | 0
CCc1ccc2oc(-c3cc(N=Cc4cccc(OC)c4O)ccc3O)nc2c1 | 0 | 0 | 0 | 14µM | ? | 0
CCOc1c(Cl)cc(CNc2ccc(N3CCCC3)cc2)cc1OC | ? | 7.9µM | 0 | 3.2µM | ? | 0
CCn1c(C)c(C(C)=O)c(N2CCN(c3ccccc3)CC2)nc1=S | 0 | ? | 0 | 22µM | 0 | 0
Cc1ccc(Nc2nc(-c3cccnc3)nc3ccccc23)cc1 | 0 | ? | 0 | 0 | ? | 0
C/C(CCN1CCc2nc(-c3ccccc3)c(-c3ccccc3)cc2C1)=N\OC[C@@H](O)COCc1ccco1 | 0[11.2 µM] | 0[11.6 µM] | - | 0[11.5 µM] | 0[11.6 µM] | 0[11.2 µM]
CCOC(=O)c1ccccc1NC(=O)CSc1nnnn1C1CCCCC1 | 0 | ? | - | 14µM | ? | 0
COc1ccc(N2CCN(c3nc(-c4cccs4)nc4ccccc34)CC2)cc1 | 0 | 0 | 0 | ? | ? | 0
CC[C@H](C)[C@H](NC(=O)[C@H](Cc1ccc(O)cc1)NC(=O)[C@H](Cc1cnc[nH]1)NC(=O)[C@H](CCCNC(=N)N)NC(=O)[C@H](CC(C)C)NC(=O)[C@H](C)NC(=O)[C@@H](N)CO)C(=O)N[C@@H](CC(N)=O)C(=O)N[C@@H](CC(C)C)C(=O)N[C@H](C(=O)N[C@H](C(=O)N[C@@H](CCCNC(=N)N)C(=O)N[C@@H](CCC(N)=O)C(=O)N[C@@H](CCCNC(=N)N)C(=O)N[C@@H](Cc1ccc(O)cc1)C(N)=O)[C@@H](C)O)[C@@H](C)CC | 0 | - | - | - | - | 0
Nc1cccc(S(=O)(=O)O)c1 | 0 | - | 0 | - | - | 0
Cc1csc(NC(=O)c2sc3nc(-c4cccs4)ccc3c2N)n1 | 0 | 0 | 0 | 7.9µM | ? | 0
CC(=O)OCON[N+]([O-])=NC1CCCCC1 | 0 | - | - | - | - | 0
Cc1nc(N)sc1-c1csc(Nc2ncccn2)n1 | 0 | 0 | 0 | 4µM | 0 | ?
CCC(C(=O)Nc1ccccc1OC)n1c(C(=O)OC)cc2sc(Cl)cc21 (stereo unspecified) | 0 | 0 | - | 0 | 0 | 20µM[quencher]
O=S(=O)(C[C@H](O)C(Cl)(Cl)Cl)NNc1ccccc1 | - | - | 0[14.2 µM] | - | - | -
CCC(=O)Oc1c(Sc2ccc(Cl)cc2)c(C)nn1C(C)(C)C | 0 | 0 | - | ? | 0 | 0
CCn1cc2nc(SCc3cccc(OC)c3)n(Cc3ccc(Cl)cc3)c(=O)c2n1 | 0 | 0 | - | 0 | 0 | 0.032µM[quencher]
CCC(C(=O)OCC(=O)Nc1cccc(C(C)=O)c1)c1ccccc1 (stereo unspecified) | 0 | 0 | 0 | 0 | 0 | 0
COc1cc(/C=C2\SC(c3ccc(C)cc3)=NC2=O)cc(OC)c1OC | 0 | ? | 0 | 14µM | 0 | 0
Cc1noc(C)c1-c1nccc(N2CCN(C)CC2)n1 | - | - | 0 | - | - | -
COc1ccc2c(c1)-c1nc(/N=C/c3c(O)ccc4ccccc34)sc1CC2 | ? | ? | 0 | 22µM | ? | ?
COc1ccc(N=C2O/C(=C/c3sc(=S)n(CC4CCCO4)c3O)N=C2C#N)cc1 (stereo unspecified) | 0 | 0 | 0 | 10µM | 13µM[quencher] | 0
CCCCC(=O)Nc1nc(C)c(-c2csc(Nc3cc(Cl)ccc3OC)n2)s1 | 0 | 0 | 0 | ? | ? | 0
O=C(/C=C/c1ccncc1)c1cc(Cl)ccc1O | 0 | 0 | 0 | 28µM | ? | 0

Screening results from PubChem.
